Measurements from the supplement of paper PMC6089552.
“And” between values parts separate entries of the source, which are not always exact repeats. Identical values can stand only once. Screen size: about 3,200 compounds; about 300 (9.4%) showed activity. Many of the other results were omitted from the sample, so actives are more common in it than they were.

System: A673/TR/shEF
Test: cell viability (LOESS-normalised, relative to median of negative controls) (log2 ratio); higher = more viable cells (less compound effect), active = hit call of the paper (over 3 MAD below the median)
Details: treatment time: 72 h
Method in brief: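 For three days, A673/TR/shEF Ewing sarcoma cells in 384-well plates (1,500 per well) were treated with library compounds at two or more concentrations or with DMSO controls, after doxycycline had been added or withheld 24 h beforehand to induce EWS-FLI1 shRNA knockdown. Viability was read by CellTiter-Glo luminescence on an Envision reader. The data were LOESS-corrected per plate, divided by the median of negative controls and log2-transformed.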

[1] = 0.25 µM, library screen: screen1, EWS-FLI1 expression: high (no doxycycline)
[2] = 0.25 µM, library screen: screen1, EWS-FLI1 expression: low (doxycycline-induced shRNA knockdown)
[3] = 2.5 µM, library screen: screen1, EWS-FLI1 expression: high (no doxycycline)
[4] = 2.5 µM, library screen: screen1, EWS-FLI1 expression: low (doxycycline-induced shRNA knockdown)

Measured: cell viability (log2)

CC(=O)O[C@H]1CC[C@@]2(C)C(C[C@@H](OC(C)=O)[C@@]3(C)C4=CC(=O)OC(c5ccoc5)[C@]4(C)CCC23)C1(C)C (stereo not given in full)
inactive: [1] 0.121 | [2] 0.145 | [3] 0.126 | [4] 0.124

CC1(O)/C=C\C=C(\CO)C2CC(C)(C)C2(O)CC1 (stereo not given)
inactive: [1] 0.0666 | [2] 0.000836 | [3] 0.128 | [4] 0.00974

COc1cc2c(cc1OC)[C@@H]1C(=O)c3c(cc4c(c3O)C=CC(C)(C)O4)O[C@@H]1CO2
inactive: [1] -0.0181 | [2] -0.000972 | [4] -0.0174
active: [3] -0.392

CCCCC(CC)CN=C(N)NC(N)=NCCCCCCN=C(N)NC(N)=NCC(CC)CCCC (stereo not given)
inactive: [1] 0.103 and 0.0973 | [2] 0.044 and 0.0691 | [3] 0.127 and 0.022 | [4] 0.0795 and 0.0454

COc1ccc(CN2CCN(Cc3ccc([N+](=O)[O-])cc3)CC2)cc1OC
inactive: [1] 0.0472 | [2] 0.118 | [3] 0.097 | [4] 0.0942

COc1c(CC(=O)c2cc3c(cc2O)OC(C)(C)C(O)C3)ccc2c1C=CC(C)(C)O2 (stereo not given)
inactive: [1] 0.0608 | [2] -0.00504 | [3] 0.0765 | [4] 0.0703

CC(C)=CCc1c(O)c(C(=O)CC(C)C)c2oc(=O)cc(-c3ccccc3)c2c1O
inactive: [1] 0.0516 | [2] 0.00347 | [3] 0.107 | [4] 0.0124

O=c1c(-c2ccc(O)cc2)coc2cc(O)ccc12
inactive: 0.025 µM, library screen: screen1, EWS-FLI1 expression: high (no doxycycline) -0.0377 | 0.025 µM, library screen: screen1, EWS-FLI1 expression: low (doxycycline-induced shRNA knockdown) -0.0297 | 0.103 µM, library screen: screen3, EWS-FLI1 expression: high (no doxycycline) 0.0817 | 0.103 µM, library screen: screen3, EWS-FLI1 expression: low (doxycycline-induced shRNA knockdown) 0.0853 | [1] 0.184 | [2] 0.0911 | 0.25 µM, library screen: screen2, EWS-FLI1 expression: high (no doxycycline) 0.184 | 0.25 µM, library screen: screen2, EWS-FLI1 expression: low (doxycycline-induced shRNA knockdown) 0.099 | 0.308 µM, library screen: screen3, EWS-FLI1 expression: high (no doxycycline) 0.12 | 0.308 µM, library screen: screen3, EWS-FLI1 expression: low (doxycycline-induced shRNA knockdown) 0.0897 | 0.926 µM, library screen: screen3, EWS-FLI1 expression: high (no doxycycline) 0.0631 | 0.926 µM, library screen: screen3, EWS-FLI1 expression: low (doxycycline-induced shRNA knockdown) 0.0867 | [3] 0.11 | [4] 0.0867 | 2.5 µM, library screen: screen2, EWS-FLI1 expression: high (no doxycycline) 0.118 | 2.5 µM, library screen: screen2, EWS-FLI1 expression: low (doxycycline-induced shRNA knockdown) 0.117 | 2.8 µM, library screen: screen3, EWS-FLI1 expression: high (no doxycycline) 0.137 | 2.8 µM, library screen: screen3, EWS-FLI1 expression: low (doxycycline-induced shRNA knockdown) 0.123 | 8.3 µM, library screen: screen3, EWS-FLI1 expression: high (no doxycycline) 0.161 | 8.3 µM, library screen: screen3, EWS-FLI1 expression: low (doxycycline-induced shRNA knockdown) 0.0904 | 25 µM, library screen: screen1, EWS-FLI1 expression: high (no doxycycline) 0.0121 | 25 µM, library screen: screen1, EWS-FLI1 expression: low (doxycycline-induced shRNA knockdown) 0.0753 | 25 µM, library screen: screen3, EWS-FLI1 expression: high (no doxycycline) 0.114 | 25 µM, library screen: screen3, EWS-FLI1 expression: low (doxycycline-induced shRNA knockdown) 0.0782

COc1ccc(-c2coc3cc(O)ccc3c2=O)cc1
active: [1] -0.6
inactive: [2] 0.0672 | [3] 0.234 | [4] 0.103

COc1ccc(-c2coc3cc(OC)ccc3c2=O)cc1
inactive: [1] 0.121 | [2] 0.0353 | [3] 0.128 | [4] 0.0908
